Test results reported in PubChem BioAssay (EPA / NIEHS).
Where a structure was tested more than once in an assay, its records may differ in their call. Active and inactive are the calls of the source. The calls were made as follows: active = hit-call score of the fitted dose curve at least 0.9, where 1 is the maximum; inactive = score below 0.9.

assay: CCTE_Shafer_MEA_acute_per_burst_spike_number_mean: CCTE's Neural Acute Assay for Average Number of Spikes Per Burst, Shafer Lab (AID 2284015);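 also: hits are decreases in mean spikes per burst versus baseline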
Description: CCTE_Shafer_MEA_acute assay is conducted using Axion Biosystems 48 well microelectrode array (MEA) plates and Maestro recording system. Each well of the MEA plate contains a grid of 16 microelectrodes embedded in the culture surface. Electrically active cells, such as neurons, can be cultured over the electrodes, and electrical activity in these cells can be recorded extracellularly. The spontaneous firing of neurons is captured from each electrode on a microsecond timescale providing both temporally and spatially precise data. […] The CCTE_Shafer_MEA_acute assay uses primary cultures of rat cortical neurons. As these cultures mature over time, neural networks develop functional activity and form cohesive networks in which electrical activity can be highly coordinated. Baseline 40-minute recordings are made on days post-plating 13 or 15, followed by a secondary 40-minute recording after chemical exposure.CCTE_Shafer_MEA_acute_per_burst_spike_number_mean is a component of the CCTE_Shafer_MEA_acute assay. It measures the average number of spikes (action potential firings) in a single-electrode burst (temporally-clustered group of spikes) during a recording in a microelectrode array (MEA) using Axion Biosystems Maestro 768 channel amplifier with the AxIS adaptive spike detector. The recordings before and after chemical treatment are used to calculate a percent change in the mean number of spikes per burst in each well.Data from the assay component CCTE_Shafer_MEA_acute_per_burst_spike_number_mean was analyzed into 1 assay endpoint. This assay endpoint, CCTE_Shafer_MEA_acute_per_burst_spike_number_mean, was analyzed in the negative analysis fitting direction relative to DMSO as the negative control and baseline of activity. Using a type of functional reporter, gain or loss-of-signal activity can be used to understand electrical activity.
Spontaneous activity in the cortical cultures was recorded using an Axion Biosystems Maestro 768 channel amplifier and Axion Integrated Studios (AxIS) v1.8 (or later) software. The amplifier recorded from all channels simultaneously (gain = 1200 x; sampling rate = 12.5 kHz/channel): raw signals were filtered with a Butterworth band-pass filter (300-5000 Hz), which filters out slower local field potentials leaving only fast potentials, i.e., "spikes", arising from extracellular currents associated with action potentials (Pine 2006; Wheeler and Nam 2011). On-line spike detection of filtered signals was conducted with the AxIS adaptive spike detector, using a threshold of 8x the root mean squared (rms) noise on each channel. Any electrodes with rms noise levels greater than 5 uV were grounded (e.g., no data were recorded). Once grounded, an electrode was grounded for the duration of the experiment. All recordings were conducted at 37 C. Wells were deemed usable if on the day of the exposure >/= 10 electrodes were active (defined as >/= 5 spikes/min). On DIV 13 or 15, a minimum of three wells from one cortical culture preparation were treated with each compound (0.03-40 uM). Prior to recording baseline activity, each mwMEA plate was placed in the Maestro at 37 C and allowed to sit for 20 min while firing rates stabilized. Baseline activity (40 min) was recorded before the addition of each compound. An additional 40 min of spontaneous activity was recorded in the presence of each compound. Changes in network parameters relative to baseline were assessed following compound treatment.

Compound	outcome	AC50
CCCCNC(=O)OCC#CI	inactive	
C#CCOS(=O)OC1CCCCC1Oc1ccc(C(C)(C)C)cc1 (centres undefined)		33.6 µM (active)
CS/C(C)=N/OC(=O)N(C)SN(C)C(=O)O/N=C(\C)SC	inactive	
CCOP(=S)(OCC)SCn1c(=O)oc2cc(Cl)ccc21	inactive	
N#Cc1nn(-c2c(Cl)cc(C(F)(F)F)cc2Cl)c(N)c1S(=O)C(F)(F)F (centres undefined)	inactive	1.87 µM (active)
C=CCC1=C(C)C(OC(=O)C2C(C=C(C)C)C2(C)C)CC1=O (centres undefined)	inactive	2.93 µM (active)
Cc1ccc(-c2c(Cl)nc(C#N)n2S(=O)(=O)N(C)C)cc1	inactive	
Fc1ccc(Oc2ccnc3cc(Cl)cc(Cl)c23)cc1	inactive	
COC(=O)C(C)Oc1ccc(Oc2ccc(Cl)cc2Cl)cc1 (centres undefined)	inactive	
CC(C)(C)c1ccc(CSc2cnn(C(C)(C)C)c(=O)c2Cl)cc1		3.63 µM (active)
COC(=O)N(OC)c1ccccc1COc1ccn(-c2ccc(Cl)cc2)n1		2.16 µM (active)
C=CCC1=C(C)[C@@H](OC(=O)[C@@H]2[C@@H](C=C(C)C)C2(C)C)CC1=O	inactive	
CCCC1COC(Cn2cncn2)(c2ccc(Cl)cc2Cl)O1 (centres undefined)		20 µM (active)
OC(c1ccc(Cl)cc1)(c1cncnc1)c1ccccc1Cl (centres undefined)		5 µM (active)
CNC(=O)ON=CC(C)(C)SC	inactive	
CCNc1nc(Cl)nc(NC(C)C)n1	inactive	
COc1ccc(C(c2ccc(OC)cc2)C(Cl)(Cl)Cl)cc1	inactive	
O=C(O)c1nc(Cl)ccc1Cl	inactive	
CO/C=C(/C(=O)OC)c1ccccc1Oc1cc(Oc2ccccc2C#N)ncn1	inactive	
N#CC(CCc1ccc(Cl)cc1)(Cn1cncn1)c1ccccc1 (centres undefined)	inactive	
CC(Oc1ccc(Cl)cc1Cl)C(=O)O (centres undefined)	inactive	
CON(C)C(=O)Nc1ccc(Cl)c(Cl)c1	inactive	
CCCN(CCC)c1c([N+](=O)[O-])cc(S(N)(=O)=O)cc1[N+](=O)[O-]	inactive	
COP(N)(=O)SC (centres undefined)	inactive	
CC1COC(Cn2cncn2)(c2ccc(Oc3ccc(Cl)cc3)cc2Cl)O1 (centres undefined)	inactive	
CC(C)Oc1cc(-n2nc(C(C)(C)C)oc2=O)c(Cl)cc1Cl	inactive	
Cc1c(F)c(F)c(COC(=O)C2C(/C=C(\Cl)C(F)(F)F)C2(C)C)c(F)c1F (centres undefined)		1.76 µM (active)
